# Source: paper PMC6925144, “A prospective compound screening contest identified broader inhibitors for Sirtuin 1” (Scientific Reports, 2019)
# Whole data set: some 3,200 compounds, median “TSA(without NAD+) / Primary screening (TSA) / delta Tm (K)” near -0.07, cut for the highest 2% near 0.37. The list comes from a sample in which the highest values are over-represented; it also holds similar structures and randomly drawn compounds.
# Target: NAD-dependent deacetylase Sirtuin 1 (human, UniProt Q96EB6)
# Assay: primary screen, delta tm
# Design: single well (n = 1)
# Conditions: 10 µM
# Experimental: A total of 3,192 compounds extracted from the proposed lists were first screened by thermal shift assay (TSA), which determined a melting temperature shift (ΔTm) of Sirtuin 1 upon the addition of a test compound at a concentration of 10 µM (n = 1) with primary hit criteria of ΔTm > 0.45 K or ΔTm < −1.5 K. Primary hits (48 compounds) were retested in the same assay at three concentrations (5, 10, 20 µM, n = 4) for hit confirmation and for dose-dependency check. Secondary hits (41 compounds) were checked their selectivity for Sirtuin 1 based on counterscreening on unrelated protein targets (bovine carbonic anhydrase (CA) and recombinant SH2 domain of hABL1 kinase (ABL1)) at three different concentrations (5, 10, 20 µM, n = 4), which yielded 38 hit compounds, hereafter referred to as TSA hits. The TSA screening above was conducted in the absence of NAD+.
# Sequence of NAD-dependent deacetylase Sirtuin 1 (Q96EB6 2-747 limits assumed): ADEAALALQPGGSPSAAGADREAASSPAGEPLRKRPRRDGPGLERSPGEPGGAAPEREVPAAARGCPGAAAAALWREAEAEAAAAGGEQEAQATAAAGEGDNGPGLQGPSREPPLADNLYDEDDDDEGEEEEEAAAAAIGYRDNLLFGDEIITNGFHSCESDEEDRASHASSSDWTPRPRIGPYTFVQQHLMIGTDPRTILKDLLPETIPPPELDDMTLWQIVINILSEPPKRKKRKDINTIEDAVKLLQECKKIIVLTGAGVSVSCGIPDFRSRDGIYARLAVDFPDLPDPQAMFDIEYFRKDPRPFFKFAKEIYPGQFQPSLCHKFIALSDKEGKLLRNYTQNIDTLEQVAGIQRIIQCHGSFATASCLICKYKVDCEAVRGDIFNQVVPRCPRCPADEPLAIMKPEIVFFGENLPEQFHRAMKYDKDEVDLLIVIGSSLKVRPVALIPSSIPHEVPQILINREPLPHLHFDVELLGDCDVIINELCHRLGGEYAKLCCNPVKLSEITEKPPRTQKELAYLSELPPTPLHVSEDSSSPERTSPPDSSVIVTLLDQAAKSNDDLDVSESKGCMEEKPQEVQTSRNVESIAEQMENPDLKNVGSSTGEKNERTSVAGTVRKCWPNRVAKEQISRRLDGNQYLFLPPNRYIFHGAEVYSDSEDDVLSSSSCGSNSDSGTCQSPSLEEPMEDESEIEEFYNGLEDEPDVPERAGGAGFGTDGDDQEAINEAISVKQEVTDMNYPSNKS
row,SMILES,TSA(without NAD+) / Primary screening (TSA) / delta Tm (K)
1,N#Cc1cc(Br)ccc1NCC1(CCO)CCOC1 (stereo not shown),-0.24
2,O=C1CCCCC(C(=O)Nc2ccc(-c3nc4ccccc4[nH]3)cc2)N1 (stereo not shown),-0.03
3,COc1cccc(NC(=O)c2cccc(S(=O)(=O)N(C)c3ccc(C)cc3)c2)c1,-0.02
4,NC(=O)C1CCN(c2ncnc3sc4c(c23)CCCC4)CC1,0.28
5,NC(=O)c1cc(NC(=O)CN2CC=C(c3ccc(O)cc3)CC2)cc(C(N)=O)c1,0.15
6,CC1CCc2[nH]c3ccc(C(=O)OCC(=O)NC(=O)NC45CC6CC(CC(C6)C4)C5)cc3c2C1 (stereo not shown),0.27
7,O=C1/C(=C/c2ccc(Br)cc2F)Cc2c(O)cccc21,-0.03
8,CC(=O)N(c1nn(CN2CCN(c3ccc(C(N)=O)cn3)CC2)c(=S)s1)C1CC1,-0.23
9,CC(NC(=O)COC(=O)c1ccc2c(c1)S(=O)(=O)c1ccccc1C2=O)C12CC3CC(CC(C3)C1)C2 (stereo not shown),0.17
10,O=C(CCl)c1c(-c2ccccc2)[nH]c2ccccc12,-0.04
11,NC(=O)c1ccc(C(=O)OCC(=O)c2cc3ccccc3o2)cc1,-0.38
12,Cc1ccc(N(C)S(=O)(=O)c2cccc(C(=O)Nc3ccccc3Cl)c2)cc1,0.07
13,NC(=O)C1CCN(c2nc(CN3CCCCC3)nc3sc4c(c23)CCC4)CC1,0.07
14,Cc1sc2nc(CSc3ccccc3)nc(N3CCC(C(N)=O)CC3)c2c1C,0.52
15,CC(C)Oc1ccc(C2C(C(=O)c3ccco3)=C(O)C(=O)N2CCCN2CCOCC2)cc1 (stereo not shown),-0.02
16,O=C1CCc2cc(NC(=O)c3cccnc3)ccc2N1,-0.04
17,O=C(CCc1c[nH]c2ccccc12)Nc1ccc2nc[nH]c(=O)c2c1,0.26
18,COc1ccc(N(C)S(=O)(=O)c2cccc(C(=O)Nc3ccc4ccccc4c3)c2)cc1,0.82
19,CCCOc1ccc(C(=O)C2=C(O)C(=O)N(CCCN3CCOCC3)C2c2ccccc2F)cc1 (stereo not shown),-0.27
20,NC(=O)c1ccc(C(=O)OCC(=O)Nc2ccccc2-c2ccccc2)cc1,-0.18
21,CN(CC(=O)Nc1cccc2ccccc12)C(=O)C1=COCCO1,-0.23
22,Cc1ccc(N(C)S(=O)(=O)c2cccc(C(=O)Nc3ccncc3)c2)cc1,-0.18

row,SMILES,TSA(without NAD+) / Primary screening (TSA) / delta Tm (K)
1,CC(O)CC(C)(C)CNC(=O)Nc1ccc(F)cc1 (stereo not shown),-0.13
2,CC(C)Oc1ccc(C(=O)C2=C(O)C(=O)N(CCCN3CCOCC3)C2c2cccs2)cc1 (stereo not shown),-0.23
3,O=C(CC12CC3CC(CC(C3)C1)C2)NN/C=C1/C(=O)N(Cc2ccccc2)C(=O)c2ccccc21,0.32
4,CCC(N)C(N)=O (stereo not shown),-0.22
5,Cc1ccc(-n2c(C)c(C)c3c(N)ncnc32)cc1,0.02
6,O=C(COC(=O)c1ccc(CNS(=O)(=O)c2ccc(F)c(Cl)c2)cc1)c1ccccc1,-0.03
7,COc1ccc(Br)cc1/C=C1/Cc2ccccc2C1=O,-0.08
8,Cc1oc2cc(OC(C)C(=O)NCc3ccco3)ccc2c(=O)c1-c1c(F)cccc1Cl (stereo not shown),-0.11
9,c1ccc(CN2CCCCCC2)c(CNc2ccc3nnnn3n2)c1,-0.11
10,CCOc1cc(N2CCOCC2)c(OCC)cc1NC(=O)C1=COCCO1,-0.15
11,O=c1cc(CSc2nnc(Nc3ccccc3)s2)c2ccc(O)cc2o1,0.38
12,Cc1ccc(NC(=O)c2cccc(S(=O)(=O)N(C)c3ccc(C)cc3)c2)cc1,0.45
13,O=C(COC(=O)CNC(=O)C12CC3CC(CC(C3)C1)C2)Nc1ccccc1Cc1ccccc1,0.13
14,Cc1ccc(C23CC4CC(CC(C(=O)OCC(N)=O)(C4)C2)C3)cc1C,-0.22
15,Cc1[nH]c2ccccc2c1CC(=O)Nc1cccc(-c2noc(=O)[nH]2)c1,0.07
16,NC(=O)c1ccc(CNC2CCCCCC2)o1,-0.05
17,Cc1ccc(-c2cc(C(=O)OC(C)C(=O)Nc3cccc([N+](=O)[O-])c3)[nH]n2)cc1 (stereo not shown),0.12
18,c1coc(CNc2ncnc3ccsc23)c1,0.05
19,CC1CN(S(=O)(=O)c2cccc(C(=O)OCC(=O)COC(=O)c3cccc(S(=O)(=O)N4CC(C)OC(C)C4)c3)c2)CC(C)O1 (stereo not shown),-0.11
20,CCCOC(=O)c1ccc(NC(=O)c2cccc(S(=O)(=O)N(C)c3ccc(OC)cc3)c2)cc1,0.35
21,CCCCc1ccc(NC(=O)c2cccc(S(=O)(=O)N(C)c3cccc(Cl)c3)c2)cc1,0.58
22,Cc1nc(COc2ccc(C(=O)Nc3ccc(S(=O)(=O)Nc4cccc(F)c4)cc3)cc2)cs1,0.09

row,SMILES,TSA(without NAD+) / Primary screening (TSA) / delta Tm (K)
1,Nc1nc(-c2c(-c3ccccc3)[nH]c3ccccc23)cs1,0.09
2,NC(=O)C1CCCN(c2ncnc3sc4c(c23)CCCC4)C1 (stereo not shown),-0.18
3,NC(=O)c1ccc(CN2CCSCC2)cc1,0.06
4,CC(C)OC(=O)CC(Nc1ccc2nnnn2n1)c1ccccc1 (stereo not shown),-0.07
5,COc1cc(C(C)=O)ccc1COc1ccc(C(=O)OC(C)C(=O)NC23CC4CC(CC(C4)C2)C3)cc1OC (stereo not shown),0.05
6,O=C(CCc1c[nH]c2ccccc12)Nc1cccc(S(=O)(=O)NCc2ccco2)c1,-0.01
7,NC(=O)c1c(NC(=O)C2CCN(c3ncc(C(F)(F)F)cc3Cl)CC2)sc2c1CCC2,0.39
8,O=C(Nc1cccc(S(=O)(=O)N2CCOCC2)c1)C(c1ccccc1)c1ccccc1,0.09
9,Cc1ccc(-c2nn(-c3ccccc3)cc2C(=O)Nc2cccc(S(=O)(=O)N3CCOCC3)c2)cc1,0.07
10,Cc1ccc(N(C)S(=O)(=O)c2cccc(C(=O)NNC(=O)CC34CC5CC(CC(C5)C3)C4)c2)cc1,0.45
11,Cc1ccc(C(=O)Nc2ccc(NC(=O)NCC3CCCO3)cc2)cn1 (stereo not shown),0.52
12,Cc1cc(F)ccc1N1CCCC(Nc2ccc3nnnn3n2)C1 (stereo not shown),0.63
13,Cc1ccc(N(C)S(=O)(=O)c2cccc(C(=O)Nc3sccc3C(N)=O)c2)cc1,0.17
14,CC(=O)Nc1ccc(CNCc2ccccc2CN2CCCC2)cc1,-0.12
15,O=C1CCCN1Cc1ccc(-c2ccccc2CNC(=O)C23CC4CC(CC(C4)C2)C3)cc1,-0.28
16,CN(c1cccc(Cl)c1)S(=O)(=O)c1cccc(C(=O)Nc2ncc(C(N)=O)s2)c1,0.37
17,c1ccc(-c2[nH]c3ccccc3c2-c2ccccc2)cc1,0.45
18,O=C1NC(=S)N/C1=C\c1ccccc1OCc1ccc(C(=O)O)cc1,0.38
19,CN(c1ccccc1)S(=O)(=O)c1cccc(NC(=O)CNc2cccc3ccccc23)c1,0.17
20,Cc1sc2nc(-c3cccnc3)nc(N3CCC(C(N)=O)CC3)c2c1C,0.25
21,COc1ccc(NC(=O)C2=COCCO2)cc1S(=O)(=O)N1CCOCC1,-0.13
22,O=C1/C(=C/NNC(=O)C23CC4CC(CC(C4)C2)C3)c2ccccc2C(=O)N1Cc1ccccc1,0.46

row,SMILES,TSA(without NAD+) / Primary screening (TSA) / delta Tm (K)
1,CN(c1ccccc1)S(=O)(=O)c1cccc(C(=O)Nc2ccccc2)c1,0.12
2,CCCn1nnnc1CN1C(=O)NC(Cc2c[nH]c3ccccc23)C1=O (stereo not shown),-0.28
3,COc1ccc(N(C)S(=O)(=O)c2cccc(C(=O)Nc3ccc(C)cc3)c2)cc1,0.17
4,NC(=O)C1CCN(C(=O)c2ccc3[nH]c4c(c3c2)CCCC4)CC1,0.17
5,COc1ccc(N(C)S(=O)(=O)c2cccc(C(=O)Nc3cccc(Br)c3)c2)cc1,0.38
6,Oc1ccccc1/C=N/c1ccccc1O,-0.13
7,c1ccc(-c2[nH]c3c(ccc4ccccc43)c2-c2ccccc2)cc1,0.52
8,CCCOCC(=O)O,-0.13
9,Cc1ccc(Nc2nnc(SCC(=O)NC(=O)NCc3ccco3)s2)cc1,0.07
10,Cc1ccc(NC(=O)NCCc2cccc(O)c2)cc1NC(=O)NCCc1cccc(O)c1,0.38
11,CC(=O)N1Cc2ccccc2CC1C(=O)NC1CCOc2ccccc21 (stereo not shown),-0.13
12,Cc1ccc(N(C)S(=O)(=O)c2cccc(C(=O)N(C)Cc3ccccc3Cl)c2)cc1,-0.24
13,CC(NC(=O)COC(=O)CNC(=O)c1ccc(-c2ccccc2)cc1)C12CC3CC(CC(C3)C1)C2 (stereo not shown),0.06
14,COc1ccc(/C=N/c2ccc(C(=O)O)cc2)cc1Br,0.07
15,O=C(OCc1cccc2ccccc12)C1CCCCN1c1ncccn1 (stereo not shown),-0.13
16,CN(c1ccccc1)S(=O)(=O)c1cccc(C(=O)NCCc2c[nH]c3ccccc23)c1,0.16
17,CN1CCCN(c2ccc(NC(=O)NCCCNC(=O)c3cccc(O)c3)cc2F)CC1,0.02
18,COC(=O)c1cc(-c2csc(NC(=O)c3cccc(NC(=O)c4cnoc4C)c3)n2)c[nH]1,0.46
19,O=C(NC1=NCCS1)c1cc(Cl)ccc1O,-0.05
